# Measurements taken from PubChem BioAssay (NCI).
# About 83,000 compounds went through this panel and 20% of them were active in at least one assay; those are over-represented in the sample as a whole.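 The endpoint reported here, percent growth, reads 100 for growth as untreated, 0 for no net growth and -100 for all cells dead.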 The source made the active and inactive calls. How the source made its calls: active means growth percent below 10; inactive means the rest.
# Tested on: HCT-15 colon
# Assay: NCI-60 one-dose screen, 48 h (100 = growth as untreated, 0 = no growth, -100 = all killed)
# Conditions: 10 µM unless noted
row,SMILES,growth
1,COc1ccc(/C=C/C(c2cc(OC)c(OC)c(OC)c2)n2cncn2)cc1O (stereo not drawn),16.5% (inactive)
2,COc1ccc(-c2cn(Cc3cc4ccccc4s3)nn2)cc1OCCN1CCCCC1,59.4% (inactive)
3,COc1ccc(-c2nc3c(c(-c4ccc(Cl)cc4)nn3-c3ccccc3)c(-c3ccccc3)c2C#N)cc1,109% (inactive)
4,COc1ccc2c(c1)CC[C@@H]1[C@@H]2CC[C@]2(C)C3C(=CC(COC(C)=O)C4C(=O)N(c5ccc(Cl)cc5)C(=O)C43)C[C@@H]12 (stereo partly drawn),94.3% (inactive)
5,COc1cc(/C=C/C(=O)N2CCN(C(=O)c3cc(OC)c(OC)c(OC)c3)CC2)ccc1OCCCOc1cc2c(cc1OC)C(=O)N1CCC[C@H]1C=N2,43.4% (inactive)
6,CSc1nc2ccc(C)cc2cc1/C=C1/C=C(c2ccccc2)NC1=O,57.4% (inactive)
7,Cc1ccc2c(c1)sc1nc(-c3c[nH]c4ccccc34)c(Nc3ccccc3)n12,105% (inactive)
8,N=C(N)c1ccc(-c2ccc(-c3ccccc3)o2)o1,13% (inactive)
9,CN1C(=O)N2CN3CCCN(C3)CN3C(=S)NC1C23 (stereo not drawn),103% (inactive)
10,Clc1ccc(-c2cc(-c3ccccc3)nc(N3CCN(CCCNc4ccnc5cc(Cl)ccc45)CC3)n2)cc1,-25.5% (active)
11,COc1cc(/C=C/c2cc(/C=C/c3ccc(O)c(OC)c3)n(C(=O)Nc3ccc(Cl)cc3)n2)ccc1O,7.86% (active)
12,N#Cc1c(-c2ccccc2)nc2c(c(-c3ccc(Cl)cc3)nn2-c2ccccc2)c1-c1ccc([N+](=O)[O-])cc1,99.4% (inactive)
13,COc1ccc(Oc2ccc(/C=C/C(=O)c3cc4ccccc4oc3=O)cc2)cc1,80.5% (inactive)
14,O=[N+]([O-])c1c(O)c(Cl)cc(Cl)c1Cl,99.8% (inactive)
15,O=S(O)c1cc(Cl)cc(Cl)c1OCc1ccccc1,112% (inactive)
16,Cc1oc(-c2ccc(Cl)cc2)nc1C1=NN(C(=O)c2ccncc2)C(c2ccccc2)C1 (stereo not drawn),91.3% (inactive)
17,CS(=O)(=O)c1ccc(-c2nc3ccccc3n2CC(=O)N/N=C/c2ccccc2)cc1,100% (inactive)
18,CCCn1c(=S)sc2c(NNC(C)=O)nc(C)nc21,90.2% (inactive)
19,N#CSc1c[nH]c2ccc(/C=C/C(=O)/C=C(O)/C=C/c3ccc4[nH]cc(SC#N)c4c3)cc12,-31% (active)
20,Fc1cccc(-c2nc(-c3c[nH]c4ncccc34)cs2)c1,82.9% [100 µM] (inactive)

row,SMILES,growth
1,COc1ccc(Oc2ccc(/C=C/C(=O)c3ccc(OC)c(OC)c3)cc2)cc1,61.5% (inactive)
2,CCCCn1c(NC(C)=O)c(S(=O)(=O)c2ccccc2)c2nc3ccccc3nc21,101% (inactive)
3,COc1cc(O)c2c(=O)c3c(CC=C(C)C)cc(OC)c(O)c3oc2c1,29.6% (inactive)
4,CC12OC(CC(O)C1O)n1c3ccccc3c3c4c(c5c6ccccc6n2c5c31)C(=O)N(CCN1CCCC1)C4=O (stereo not drawn),10.5% (inactive)
5,C=C1CC[C@@H]2C(C)(C)[C@H](O)CC[C@@]2(C)[C@@H]1COc1ccc2ccc(=O)oc2c1,56.2% (inactive)
6,COc1c2c(cc3c1C(=O)N[C@@H]1[C@@H](O)[C@@H](O)[C@H](O)C[C@@H]31)OCCO2,102% (inactive)
7,C=C1C(=O)O[C@H]2[C@H]1CC/C(COC(=O)NCc1ccc(Cn3c(=O)sn(-c4ccccc4)c3=O)cc1)=C\CC[C@@]1(C)O[C@@H]21,32.4% (inactive)
8,Cc1nc2sc(C(=O)Nc3ccccn3)c(N)c2cc1C(C)O (stereo not drawn),36.4% (inactive)
9,c1cc(OCCN2CCCC2)ccc1CNc1ccc2nc(CCC3CCCCC3)[nH]c2c1,3.99% (active)
10,Cc1nc([P+](c2ccccc2)(c2ccccc2)c2ccccc2)c(N2CCCCC2)o1,103% (inactive)
11,COc1cc(/C=N/NC(=O)c2ccc(-n3cc(-c4ccccc4)nn3)cc2)cc(OC)c1OC,76.2% (inactive)
12,C=CN(C(=O)N1CCN(c2cc3c(cc2F)c(=O)c(C(=O)O)cn3C2CC2)CC1)c1nc(-c2ccc(Cl)cc2)cs1,24.6% (inactive)
13,COc1ccccc1/C=C/C(=O)Nc1ccc(F)cc1,98.4% (inactive)
14,CC(C)c1ccc2c(c1)CC[C@H]1[C@](C)(C(=O)OCC#CCN3CCCC3)CCC[C@]21C,42.7% (inactive)
15,COc1ccc2c(O)c(/C=C3\N=Nc4ncccc43)oc2c1C[C@@H]1CCNC[C@H]1F,-1.3% (active)
16,c1ccc2cc(Cn3cc(CSc4nc5ccccc5s4)nn3)ccc2c1,107% (inactive)
17,COCC(=O)Oc1cc(-c2ccc(C)cc2C)c(OC(=O)COC)c(-c2ccc(C)cc2C)c1,10.2% (inactive)
18,Cc1nc2ccccc2c(/C=C/c2ccc(F)cc2)c1C(=O)/C=C/c1ccccc1,-4.2% (active)
19,O=C1C=C(SCCO)C(=O)c2ccccc21,-68.5% (active)

# Tested on: HT29 colon
# Assay: as above
# Conditions: 10 µM unless noted
row,SMILES,growth
1,COc1ccc(/C=C/C(c2cc(OC)c(OC)c(OC)c2)n2cncn2)cc1O (stereo not drawn),41% (inactive)
2,COc1ccc(-c2cn(Cc3cc4ccccc4s3)nn2)cc1OCCN1CCCCC1,20.1% (inactive)
3,COc1ccc(-c2nc3c(c(-c4ccc(Cl)cc4)nn3-c3ccccc3)c(-c3ccccc3)c2C#N)cc1,101% (inactive)
4,COc1ccc2c(c1)CC[C@@H]1[C@@H]2CC[C@]2(C)C3C(=CC(COC(C)=O)C4C(=O)N(c5ccc(Cl)cc5)C(=O)C43)C[C@@H]12 (stereo partly drawn),90% (inactive)
5,COc1cc(/C=C/C(=O)N2CCN(C(=O)c3cc(OC)c(OC)c(OC)c3)CC2)ccc1OCCCOc1cc2c(cc1OC)C(=O)N1CCC[C@H]1C=N2,13.5% (inactive)
6,CSc1nc2ccc(C)cc2cc1/C=C1/C=C(c2ccccc2)NC1=O,57.6% (inactive)
7,Cc1ccc2c(c1)sc1nc(-c3c[nH]c4ccccc34)c(Nc3ccccc3)n12,104% (inactive)
8,N=C(N)c1ccc(-c2ccc(-c3ccccc3)o2)o1,4.83% (active)
9,CN1C(=O)N2CN3CCCN(C3)CN3C(=S)NC1C23 (stereo not drawn),95.2% (inactive)
10,Clc1ccc(-c2cc(-c3ccccc3)nc(N3CCN(CCCNc4ccnc5cc(Cl)ccc45)CC3)n2)cc1,-1.6% (active)
11,COc1cc(/C=C/c2cc(/C=C/c3ccc(O)c(OC)c3)n(C(=O)Nc3ccc(Cl)cc3)n2)ccc1O,-11.1% (active)
12,N#Cc1c(-c2ccccc2)nc2c(c(-c3ccc(Cl)cc3)nn2-c2ccccc2)c1-c1ccc([N+](=O)[O-])cc1,93.5% (inactive)
13,COc1ccc(Oc2ccc(/C=C/C(=O)c3cc4ccccc4oc3=O)cc2)cc1,108% (inactive)
14,O=[N+]([O-])c1c(O)c(Cl)cc(Cl)c1Cl,101% (inactive)
15,O=S(O)c1cc(Cl)cc(Cl)c1OCc1ccccc1,104% (inactive)
16,Cc1oc(-c2ccc(Cl)cc2)nc1C1=NN(C(=O)c2ccncc2)C(c2ccccc2)C1 (stereo not drawn),96.6% (inactive)
17,CS(=O)(=O)c1ccc(-c2nc3ccccc3n2CC(=O)N/N=C/c2ccccc2)cc1,88.5% (inactive)
18,CCCn1c(=S)sc2c(NNC(C)=O)nc(C)nc21,103% (inactive)
19,N#CSc1c[nH]c2ccc(/C=C/C(=O)/C=C(O)/C=C/c3ccc4[nH]cc(SC#N)c4c3)cc12,-10.1% (active)
20,Fc1cccc(-c2nc(-c3c[nH]c4ncccc34)cs2)c1,76% [100 µM] (inactive)

row,SMILES,growth
1,COc1ccc(Oc2ccc(/C=C/C(=O)c3ccc(OC)c(OC)c3)cc2)cc1,86% (inactive)
2,CCCCn1c(NC(C)=O)c(S(=O)(=O)c2ccccc2)c2nc3ccccc3nc21,124% (inactive)
3,COc1cc(O)c2c(=O)c3c(CC=C(C)C)cc(OC)c(O)c3oc2c1,71.4% (inactive)
4,CC12OC(CC(O)C1O)n1c3ccccc3c3c4c(c5c6ccccc6n2c5c31)C(=O)N(CCN1CCCC1)C4=O (stereo not drawn),5.08% (active)
5,C=C1CC[C@@H]2C(C)(C)[C@H](O)CC[C@@]2(C)[C@@H]1COc1ccc2ccc(=O)oc2c1,84.1% (inactive)
6,COc1c2c(cc3c1C(=O)N[C@@H]1[C@@H](O)[C@@H](O)[C@H](O)C[C@@H]31)OCCO2,106% (inactive)
7,C=C1C(=O)O[C@H]2[C@H]1CC/C(COC(=O)NCc1ccc(Cn3c(=O)sn(-c4ccccc4)c3=O)cc1)=C\CC[C@@]1(C)O[C@@H]21,20.1% (inactive)
8,Cc1nc2sc(C(=O)Nc3ccccn3)c(N)c2cc1C(C)O (stereo not drawn),27.4% (inactive)
9,c1cc(OCCN2CCCC2)ccc1CNc1ccc2nc(CCC3CCCCC3)[nH]c2c1,7.25% (active)
10,Cc1nc([P+](c2ccccc2)(c2ccccc2)c2ccccc2)c(N2CCCCC2)o1,14.1% (inactive)
11,COc1cc(/C=N/NC(=O)c2ccc(-n3cc(-c4ccccc4)nn3)cc2)cc(OC)c1OC,47.8% (inactive)
12,C=CN(C(=O)N1CCN(c2cc3c(cc2F)c(=O)c(C(=O)O)cn3C2CC2)CC1)c1nc(-c2ccc(Cl)cc2)cs1,40.2% (inactive)
13,COc1ccccc1/C=C/C(=O)Nc1ccc(F)cc1,89.1% (inactive)
14,CC(C)c1ccc2c(c1)CC[C@H]1[C@](C)(C(=O)OCC#CCN3CCCC3)CCC[C@]21C,36.8% (inactive)
15,COc1ccc2c(O)c(/C=C3\N=Nc4ncccc43)oc2c1C[C@@H]1CCNC[C@H]1F,5.21% (active)
16,c1ccc2cc(Cn3cc(CSc4nc5ccccc5s4)nn3)ccc2c1,95.7% (inactive)
17,COCC(=O)Oc1cc(-c2ccc(C)cc2C)c(OC(=O)COC)c(-c2ccc(C)cc2C)c1,34.3% (inactive)
18,Cc1nc2ccccc2c(/C=C/c2ccc(F)cc2)c1C(=O)/C=C/c1ccccc1,3.31% (active)
19,O=C1C=C(SCCO)C(=O)c2ccccc21,95.7% (inactive)
